ChEMBL document CHEMBL3988442, “University of Dundee, Small-Polar-MMV Screening Library” (2021)
For some assays here: Measured potencies and affinities stand elsewhere.

Legend:
Design in all cases: scale not given: direction of the effect not stated beside the values
[1] = molecular target: Protein translocase subunit SecA (Escherichia coli (strain K12)) (UniProt P10408); test: Assay to Identify E. coli SecA ATPase Inhibitors; type: functional; details: 30 µM
[2] = molecular target: T1, Ubiquitin-activating enzyme e1, putative (Leishmania donovani (strain BPK282A1)) (UniProt E9BSI1); test: Leishmania donovani Ubiquitin Activating Enzyme (LdE1); type: functional; details: 30 µM
T1 sequence (whole entry): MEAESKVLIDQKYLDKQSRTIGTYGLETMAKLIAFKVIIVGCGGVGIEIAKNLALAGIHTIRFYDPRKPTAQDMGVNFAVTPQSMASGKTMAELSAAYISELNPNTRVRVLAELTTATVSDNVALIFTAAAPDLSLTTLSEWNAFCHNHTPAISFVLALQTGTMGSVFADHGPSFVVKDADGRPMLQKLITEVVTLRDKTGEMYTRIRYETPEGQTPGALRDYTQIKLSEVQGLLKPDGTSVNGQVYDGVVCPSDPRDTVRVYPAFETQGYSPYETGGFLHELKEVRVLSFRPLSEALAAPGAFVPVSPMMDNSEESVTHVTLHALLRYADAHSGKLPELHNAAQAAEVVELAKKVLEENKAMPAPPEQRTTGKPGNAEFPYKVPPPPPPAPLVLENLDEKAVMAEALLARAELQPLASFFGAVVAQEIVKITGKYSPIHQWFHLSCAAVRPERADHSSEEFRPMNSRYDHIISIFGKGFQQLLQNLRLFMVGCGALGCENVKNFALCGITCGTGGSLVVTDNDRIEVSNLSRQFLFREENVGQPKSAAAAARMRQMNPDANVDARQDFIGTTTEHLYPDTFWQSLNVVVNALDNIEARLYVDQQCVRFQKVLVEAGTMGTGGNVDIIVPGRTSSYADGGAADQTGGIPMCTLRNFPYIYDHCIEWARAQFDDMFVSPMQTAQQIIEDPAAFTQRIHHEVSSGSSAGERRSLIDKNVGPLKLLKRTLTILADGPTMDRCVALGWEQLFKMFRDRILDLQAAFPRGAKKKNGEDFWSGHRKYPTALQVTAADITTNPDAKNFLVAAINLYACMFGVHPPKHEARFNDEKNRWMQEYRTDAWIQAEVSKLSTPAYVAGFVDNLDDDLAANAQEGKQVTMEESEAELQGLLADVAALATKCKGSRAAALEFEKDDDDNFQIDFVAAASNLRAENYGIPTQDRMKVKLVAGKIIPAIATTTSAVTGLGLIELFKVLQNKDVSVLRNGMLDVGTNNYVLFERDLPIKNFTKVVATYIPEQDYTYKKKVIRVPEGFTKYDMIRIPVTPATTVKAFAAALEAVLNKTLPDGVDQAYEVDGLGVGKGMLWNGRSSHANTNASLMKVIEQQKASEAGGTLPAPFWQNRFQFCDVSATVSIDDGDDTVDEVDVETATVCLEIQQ

[3] = molecular target: AMP-activated protein kinase, AMPK (Homo sapiens) (UniProt P54646+O43741+P54619+Q9UGJ0+Q9Y478+Q13131+Q9UGI9); test: AMP-dependent Kinase enzyme assay. An in vitro enzyme assay that detects ADP turnover that is directly proportional to AMPK activity. This uses naive AMPK that is activated during the assay with MK-8722; type: functional; details: 30 µM
[4] = molecular target: Sialic acid-binding Ig-like lectin 9 (Homo sapiens) (UniProt Q9Y336); test: Hs-Siglec9 ALPHAscreen SOP 20170721; details: 10 µM
Sialic acid-binding Ig-like lectin 9 (Homo sapiens), sequence (Q9Y336 whole entry): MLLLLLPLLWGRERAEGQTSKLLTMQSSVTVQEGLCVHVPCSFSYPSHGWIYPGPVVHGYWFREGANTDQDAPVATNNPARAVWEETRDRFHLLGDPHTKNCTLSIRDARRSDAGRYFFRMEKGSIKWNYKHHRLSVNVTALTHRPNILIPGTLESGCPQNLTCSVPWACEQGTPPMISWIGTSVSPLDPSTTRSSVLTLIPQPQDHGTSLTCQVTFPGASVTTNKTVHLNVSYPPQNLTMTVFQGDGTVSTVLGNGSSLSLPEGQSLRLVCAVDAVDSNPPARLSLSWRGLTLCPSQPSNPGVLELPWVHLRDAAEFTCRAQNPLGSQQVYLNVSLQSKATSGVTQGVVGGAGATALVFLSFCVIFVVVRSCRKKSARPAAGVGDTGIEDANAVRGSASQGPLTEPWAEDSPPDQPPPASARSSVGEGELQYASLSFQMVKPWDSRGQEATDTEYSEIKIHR

[5] = system: Trypanosoma cruzi; test: Trypanosoma cruzi phosphomannomutase and mannose-1-phosphate guanylyltransferase assay; type: functional; details: 10 µM
[6] = molecular target: T2, Arginase-2, mitochondrial (Homo sapiens) (UniProt P78540); test: in vitro enzyme assay to detect the production of urea directly proportional to the activity of Arginase II; type: functional; details: 33.3 µM; also: in the data most compounds retested in dose-response had high values
T2 sequence (whole entry): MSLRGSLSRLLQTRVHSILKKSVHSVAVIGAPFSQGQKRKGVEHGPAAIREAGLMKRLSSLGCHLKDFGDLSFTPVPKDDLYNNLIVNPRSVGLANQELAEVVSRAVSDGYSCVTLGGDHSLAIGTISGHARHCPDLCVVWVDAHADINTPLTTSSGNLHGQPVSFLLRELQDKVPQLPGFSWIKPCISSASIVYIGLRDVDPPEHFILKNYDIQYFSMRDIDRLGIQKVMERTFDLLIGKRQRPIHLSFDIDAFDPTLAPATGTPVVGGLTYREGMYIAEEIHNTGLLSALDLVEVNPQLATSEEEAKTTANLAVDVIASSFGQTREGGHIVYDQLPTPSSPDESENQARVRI

[7] = molecular target: T3, Proteasome subunit beta (Trypanosoma cruzi) (UniProt O96673); test: Trypanosoma cruzi proteasome chymotrypsin-like activity (TcProtChymo) assay.; also: in the data most compounds retested in dose-response had high values; type: functional; details: 9.37 µM
T3 sequence (whole entry): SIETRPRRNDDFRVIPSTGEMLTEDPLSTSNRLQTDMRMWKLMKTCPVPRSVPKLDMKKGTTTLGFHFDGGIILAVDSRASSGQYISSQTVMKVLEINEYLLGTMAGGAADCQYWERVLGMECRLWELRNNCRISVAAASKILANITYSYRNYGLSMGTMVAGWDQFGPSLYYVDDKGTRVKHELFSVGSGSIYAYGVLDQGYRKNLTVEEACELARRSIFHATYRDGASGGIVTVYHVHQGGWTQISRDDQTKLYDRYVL

[8] = organism: Homo sapiens; test: To identify inhibition of the IFN signalling (Jak-Stat) pathway via expression of an eGFP reporter gene under the control of an IFN-stimulated response element (ISRE) containing MxA promoter.; type: functional; details: 30 µM
[9] = molecular target: T4, Tyrosyl-tRNA synthetase, putative (Trypanosoma cruzi (strain CL Brener)) (UniProt Q4DSP6); test: Trypanosoma cruzi tyrosyl tRNA synthetase (TcYRS) _High Tyrosine SOP; type: functional; details: 30 µM; also: in the data most compounds retested in dose-response had high values
T4 sequence (whole entry): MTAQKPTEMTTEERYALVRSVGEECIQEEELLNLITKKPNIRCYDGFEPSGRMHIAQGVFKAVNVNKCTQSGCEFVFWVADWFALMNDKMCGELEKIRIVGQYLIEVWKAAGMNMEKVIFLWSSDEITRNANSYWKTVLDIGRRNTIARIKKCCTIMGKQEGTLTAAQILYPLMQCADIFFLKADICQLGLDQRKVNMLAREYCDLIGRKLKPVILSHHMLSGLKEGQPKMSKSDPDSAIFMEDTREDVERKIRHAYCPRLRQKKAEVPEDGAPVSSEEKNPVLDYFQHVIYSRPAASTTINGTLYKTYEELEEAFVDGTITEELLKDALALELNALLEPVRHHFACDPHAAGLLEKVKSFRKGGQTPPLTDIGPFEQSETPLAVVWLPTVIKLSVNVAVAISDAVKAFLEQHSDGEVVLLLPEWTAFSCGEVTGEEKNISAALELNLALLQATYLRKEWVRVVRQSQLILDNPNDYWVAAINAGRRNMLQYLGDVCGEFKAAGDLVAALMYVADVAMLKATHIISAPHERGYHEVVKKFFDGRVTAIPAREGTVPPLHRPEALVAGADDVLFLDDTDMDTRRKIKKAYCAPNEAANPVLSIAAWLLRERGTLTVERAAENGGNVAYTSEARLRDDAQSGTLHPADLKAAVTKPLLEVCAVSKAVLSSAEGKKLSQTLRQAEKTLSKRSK

[10] = molecular target: T4, Tyrosyl-tRNA synthetase, putative (Trypanosoma cruzi (strain CL Brener)); test: Trypanosoma cruzi tyrosyl tRNA synthetase (TcYRS) SOP; type: functional; details: 30 µM
[11] = molecular target: Chromo domain-containing protein 1 (Saccharomyces cerevisiae (strain ATCC 204508 / S288c) (Baker's yeast)) (UniProt P32657); test: ScCHD-1 Enzyme Inhibition Assay; type: functional; details: 30 µM; also: in the data most compounds retested in dose-response had high values
Chromo domain-containing protein 1 (Saccharomyces cerevisiae (strain ATCC 204508 / S288c) (Baker's yeast)), sequence (P32657 whole entry, the tested form may be a part): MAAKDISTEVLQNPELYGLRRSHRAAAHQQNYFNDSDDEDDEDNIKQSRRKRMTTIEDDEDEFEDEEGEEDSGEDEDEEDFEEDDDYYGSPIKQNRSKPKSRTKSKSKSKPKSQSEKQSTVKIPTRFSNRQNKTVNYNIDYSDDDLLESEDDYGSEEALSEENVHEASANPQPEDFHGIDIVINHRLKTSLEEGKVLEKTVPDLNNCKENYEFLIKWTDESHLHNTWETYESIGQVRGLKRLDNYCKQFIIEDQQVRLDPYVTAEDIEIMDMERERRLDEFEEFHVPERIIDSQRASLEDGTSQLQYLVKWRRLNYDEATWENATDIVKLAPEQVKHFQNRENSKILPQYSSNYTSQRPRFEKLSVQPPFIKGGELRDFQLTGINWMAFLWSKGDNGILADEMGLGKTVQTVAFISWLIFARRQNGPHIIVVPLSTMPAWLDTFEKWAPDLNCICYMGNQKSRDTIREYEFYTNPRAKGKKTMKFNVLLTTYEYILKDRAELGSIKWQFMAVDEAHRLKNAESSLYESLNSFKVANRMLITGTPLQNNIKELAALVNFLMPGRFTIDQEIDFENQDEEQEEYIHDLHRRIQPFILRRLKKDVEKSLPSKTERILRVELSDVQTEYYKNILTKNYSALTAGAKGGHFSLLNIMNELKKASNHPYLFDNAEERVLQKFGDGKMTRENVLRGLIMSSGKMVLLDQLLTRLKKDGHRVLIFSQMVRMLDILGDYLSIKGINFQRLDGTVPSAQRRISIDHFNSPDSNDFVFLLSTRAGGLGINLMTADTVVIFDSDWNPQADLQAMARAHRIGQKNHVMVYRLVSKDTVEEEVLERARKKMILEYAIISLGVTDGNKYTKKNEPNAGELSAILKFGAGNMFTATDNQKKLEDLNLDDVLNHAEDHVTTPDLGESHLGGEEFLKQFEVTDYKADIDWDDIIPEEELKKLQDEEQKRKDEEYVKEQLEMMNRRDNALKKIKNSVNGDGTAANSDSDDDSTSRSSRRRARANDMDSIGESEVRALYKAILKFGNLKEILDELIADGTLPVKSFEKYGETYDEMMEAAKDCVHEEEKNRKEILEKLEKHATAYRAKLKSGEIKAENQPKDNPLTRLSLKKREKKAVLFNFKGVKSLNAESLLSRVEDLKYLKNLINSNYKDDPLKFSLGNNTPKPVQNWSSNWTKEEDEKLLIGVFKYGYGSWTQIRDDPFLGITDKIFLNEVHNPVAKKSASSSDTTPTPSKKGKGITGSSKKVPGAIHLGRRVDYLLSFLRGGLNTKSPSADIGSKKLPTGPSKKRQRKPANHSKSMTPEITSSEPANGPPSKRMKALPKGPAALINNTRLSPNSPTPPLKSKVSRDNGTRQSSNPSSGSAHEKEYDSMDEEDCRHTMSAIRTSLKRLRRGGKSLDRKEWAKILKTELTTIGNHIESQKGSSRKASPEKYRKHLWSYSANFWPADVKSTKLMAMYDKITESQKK

Protein translocase subunit SecA (Escherichia coli (strain K12)), sequence (P10408 whole entry): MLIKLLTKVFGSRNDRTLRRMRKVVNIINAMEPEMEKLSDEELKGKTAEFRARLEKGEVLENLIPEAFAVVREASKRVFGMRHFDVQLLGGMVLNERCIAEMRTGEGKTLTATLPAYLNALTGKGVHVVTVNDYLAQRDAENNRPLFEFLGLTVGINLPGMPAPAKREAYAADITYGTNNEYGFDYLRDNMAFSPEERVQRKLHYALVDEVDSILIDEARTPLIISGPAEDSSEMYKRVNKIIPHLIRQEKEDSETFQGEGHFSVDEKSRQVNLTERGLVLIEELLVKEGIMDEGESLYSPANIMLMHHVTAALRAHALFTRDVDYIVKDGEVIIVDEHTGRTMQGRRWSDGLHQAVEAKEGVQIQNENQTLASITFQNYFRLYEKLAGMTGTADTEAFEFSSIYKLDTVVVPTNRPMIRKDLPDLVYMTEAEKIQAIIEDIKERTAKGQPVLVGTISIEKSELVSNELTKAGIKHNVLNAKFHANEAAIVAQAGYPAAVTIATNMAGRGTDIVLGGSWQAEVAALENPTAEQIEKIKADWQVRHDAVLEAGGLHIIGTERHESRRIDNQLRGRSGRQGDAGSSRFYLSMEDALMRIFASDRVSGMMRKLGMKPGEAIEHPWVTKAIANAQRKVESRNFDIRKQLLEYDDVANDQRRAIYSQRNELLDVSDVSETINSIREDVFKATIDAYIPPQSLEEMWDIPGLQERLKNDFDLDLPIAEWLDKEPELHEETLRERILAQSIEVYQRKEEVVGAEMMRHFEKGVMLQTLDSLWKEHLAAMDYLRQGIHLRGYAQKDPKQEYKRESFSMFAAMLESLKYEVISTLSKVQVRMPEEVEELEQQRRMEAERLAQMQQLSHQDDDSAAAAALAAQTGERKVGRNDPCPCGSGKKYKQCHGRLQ

Structure (SMILES) | Percent Effect [1] [%] | Percent Effect [2] [%] | Percent Effect [3] [%] | Percent Effect [4] [%] | Percent Effect [5] [%] | Percent Effect [6] [%] | Percent Effect [7] [%] | Percent Effect [8] [%] | Percent Effect [9] [%] | Percent Effect [10] [%] | Percent Effect [11] [%]
O=C(Cn1ccc2sccc2c1=O)NCc1ccc2c(c1)OCO2 | -3.35 | 5.2 | 2.53 | 0.145 | -5.62 | 4.52 | 4.53 | 1.29 | 5.29 | 11.5 | -2.27
CCN(CC)c1ccc(NS(=O)(=O)c2cnn(C)c2)cn1 | -1.96 | 16.4 | -5.27 | 6.69 | 8.33 | -6.39 | 8.48 | 0.142 | 6.25 | 13.6 | -5.08
CC(C)(O)C1CCN(C(=O)Nc2nc(-c3ccccc3)ns2)CC1 | -2.39 | 2.7 | -2.64 | 7.48 | 2.25 | 18.6 | 18.8 | 55.5 | 1.07 | 3.7 | -3.52
CCc1cc(N[C@H]2CC[C@H](O)CC2)n2nc(C)c(C)c2n1 | -3.74 | 1.39 | 0.211 | -3.49 | -2.82 | -0.442 | 5.09 | -20.9 | -9.47 | 10.3 | -3.52
CC1CN(C(=O)CN(Cc2ccco2)C2CC2)CCO1 (configuration not stated) | -2.04 | 0 | 2.98 | -1.26 | -3.62 | 4.84 | 0.242 | 22.1 | 1.91 | 2.35 | -8.2
O=C(CN(Cc1ccccc1)CC1CCOCC1)Nc1nccs1 | -4.59 | 0 | 0.406 | 1.15 | -4.17 | 0.399 | 4.2 | -3.27 | 6.25 | 11.1 | -0.498
CCS(=O)(=O)N(C)C(=O)c1cc(C)n(-c2cccc(OC)c2)c1C | -6.4 | 20.2 | -7.29 | 7.26 | 3.68 | -5.32 | 4.34 | 28.1 | 4.43 | 21.5 | -8.76
CCCn1nc(C2CCNCC2)n(Cc2ccccc2)c1=O | -2.26 | 13.5 | -3.97 | 17 | 7.34 | -5.71 | 10.2 | 0.924 | 5.82 | 14.6 | -1.76
CC(C)Cc1noc(CN2CCOC(Cn3cncn3)C2)n1 (configuration not stated) | -1.12 | 10.8 | 2.5 | -4.71 | -6.22 | 4.25 | 0.718 | 16.7 | 0 | 13.4 | -0.689
Cc1nc(CN(Cc2ccccc2)C2CCS(=O)(=O)C2)oc1C (configuration not stated) | -2.4 | 15.8 | -3.46 | 2.71 | 5.32 | -1.08 | 10.4 | -8.35 | 7.39 | 23.5 | -6.72
CCCS(=O)(=O)N1CCO[C@H]2[C@H](OCc3ccccn3)CC[C@@H]21 | -9.04 | 8.11 | -5.79 | -1.28 | -0.977 | 5 | 10.1 | 5.42 | 10.9 | 15.8 | -2.32
Cc1nn(C)c(C)c1NC(=O)CN1CCCC1c1noc(C2CC2)n1 (configuration not stated) | 2.36 | 13.7 | -14.8 | 1.88 | -0.196 | 3.64 | 20.6 | -0.924 | 6.45 | 12.5 | -7.02
COc1cccc(CNC(=O)CC2CSc3ncc(C)c(=O)n32)c1 (configuration not stated) | -1.02 | 15.6 | 31.4 | -9.59 | -5.03 | 3.23 | 13.9 | 16.4 | 5.29 | 3.85 | -9.11
CC(N(C)Cc1nc2c(cnn2C)c(=O)[nH]1)C(C)(C)C (configuration not stated) | -4.87 | 13.5 | -4.12 | 2.57 | -10.1 | 2.03 | 7.72 | 24.6 | -1.98 | 3.66 | -4.7
CCn1nnc2c1C(COC)CN(C(=O)Cc1cccs1)C2 (configuration not stated) | -0.417 | 5.41 | -1.12 | -5.98 | -2.93 | -2.5 | 17.8 | -0.944 | 6.93 | 8.54 | 5.86
O=C(NCCCOCC1CCCO1)c1cccnc1N1CCCC1 (configuration not stated) | -2.67 | 5.41 | 4.06 | -10.2 | -2.93 | 0.833 | 14.3 | -4.98 | 9.9 | -3.66 | 6.21
O=C1N(c2ccc(Br)cc2)Cc2nc(=O)[nH]n21 | -6.3 | 22.7 | -2.95 | 0.772 | 1.38 | -1.58 | 4.44 | 7.62 | 5.29 | 15.4 | -11.8
Cc1ccc(CCNC(=O)N2CCCC(Cc3nccn3C)C2)cn1 (configuration not stated) | -5.16 | 0 | -1.4 | 2.27 | 4.49 | -2.5 | 9.89 | 16.9 | 7.92 | 13.4 | -0.907
Cc1csc(C2CCCN(C(=O)c3cnc[nH]3)C2)n1 (configuration not stated) | -3.16 | 10.8 | -8.22 | 15.3 | 3.11 | -4.41 | 3.42 | 32.5 | 5.42 | 18.5 | -10.5
Cc1ccc(=O)n(CC2(O)CCN(Cc3ccsc3)CC2)n1 | 1.03 | 1.35 | 9.78 | -1.02 | -4.74 | 3.02 | 12.9 | 2.32 | 7.53 | 9.09 | -6.08
Cc1cnn(CC2CN(Cc3nnc(-c4occc4C)o3)CCO2)c1 (configuration not stated) | -3.52 | 10.8 | 142 | -3.99 | 3.06 | -0.924 | -0.898 | 16 | 7.92 | 23.2 | -5.94
COCCOc1ccc(NC(=O)N(C)Cc2ccsc2)cn1 | 1.05 | 17.7 | -9.72 | -8.23 | -9.35 | 2.28 | 7.94 | 12.9 | 2.46 | 13.9 | -6.06
